Measurements as given in the supplement of paper PMC6555819.

The sequences below were run on VDR:RXRa (NR concentration 270 nM, RXRa partner concentration 90 nM) (assay: PBM binding z-score (relative to random genomic background probes); higher = stronger binding; sequences stand for … in GC…GCGATTGACAGCGTAGAATGAAGG).
Procedure: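 Protein-binding microarray (Agilent 4x180K custom design, double-stranded 60-nt probes: 5' GC cap, 34-nt variable region, 24-nt constant primer region; full probe sequence given). Purified or IVT nuclear receptor:RXRα heterodimers (3:1 NR:RXRα, mostly 270:90 nM) or homodimers were incubated for 1 h in PBS with 2% milk and no ligand, then detected with Alexa488 antibodies. Fluorescence from o1-orientation probes (~5 replicates averaged) was converted to z-scores against 500 random hg19 background probes. Variable regions are seed direct-repeat (DR0–DR5) sites, all their single-nucleotide variants and half-site ablations.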

Sequence	PBM binding z-score
CCTAGCAGGCCTGGGTCACTCAAGCATTTCGCTT	0.546
TCGAGTAGGTTAGTCGGGGCATTCAACCAACATA	2.31
TATATTAGTTGAAGGGCAACCGACGAGTCCGTTT	0.939
TGAATGAGGTTATAGATCAGGGAACGTGGCGTCG	1.06
GAGACTGGGGCATCAGCAGGTTACCATAACTTAA	0.317
CTCGAAAGGTCGTGCTCAGGAGAGTATACCAAAC	2.92
CTACCAAGATGAACAAGGTCGTTGATTACTATTC	2.52
CCTATTGGGCCACGAAAGGTCATTGATTCAGTGA	4.16
TCGAGTAGGTTAGTCGGGGCAGTCAGCCAACATA	0.666
ATCTCTAGGTAAAAGTTCACTGAATCCCGAGGAT	2.58
TGTATGAGGTTATAAGATCAGGGAACGTTGCAAA	1.26
CCTACTGGGCCAAAAAGGTCATTGGTGCCGATAA	5.2
GCTCGGACGACAAGGTCAGAGCTTTGTCCGTAGA	1.4
CGTCCAAGGTCAATGCTAGGTCAGTGCAAGCATT	4.95
ATCTCTAGGTAAGACTCAGTTTAGTGAAGAACGC	0.468
CAAACTAGGTCAAGTTCAAAGTCGGTTTGTGCCA	4.94
GGAGCGAGGGCATTCGAGTTGATAGCATGGCGAT	3.31
CCTACTGGGCCAAGGTCATTCATCAGTCAAAGCA	3.55
TCATATAGCTAAATGCTAGGTGAAAGTCCGATCT	0.429
TCTGGTAGGTCAGTTGGTCAGCTAACGAGCTGCC	0.483

Sequence	PBM binding z-score
GCTAGCAGGCCATTTGGGTGACTCAATGACGGGC	-0.749
CCGACTGGGGCAAAGGTTACCTTACTCAGTACGA	1.21
CGTCCAAGGTCAGAGAGGTCAGGGAATGCCGAGT	7.31
CTACCAAGGAGAACAAGGTCGTTGATTACTATTC	1.56
CGTCAAAGTACAAGGTAACGTAACAGAAAGCAGC	0.215
CCGACTGGGACAAGGTTACCATAACGCACAGCCA	0.2
TGAAGGAGGTTAAAGATCAGGGAACGTGGCGTCG	1.24
TTACGAAGGTGAAGGTCGTTGATCCCTCTGTAGA	1.39
ACTAGTTGGTCAGCTGAGGTGACACACAATTCGG	0.731
TCTAGTTAGTCACGGAGGTCACACACGACGGGTA	4.24
CCTTATGGGTCAAGGTTATAGCACGGGTGGTACG	2.45
CAAATTAGGTCACGAAAGGTCAAAGTCGAATGAC	7.06
CGTCCAAGGGCAGAGAGGTCAGTGAATGCCGAGT	5.05
CCGACTGGGGCAGAAATGTTACCATACCATCCGG	-0.557
ACTTACGGGTGAACGAGGTTATAGCACGCGTATA	5.33
ATCTCAAGGTAACCAAGTTCAGTGAATGCCGAAC	5.03
ACTATTAGTTGACTTAGGGTAACCGATACGACGC	0.225
TCTTGTAGATCAACAGGAGGTTAACAAAGATCGA	0.812
TCTCGGAGCACACGAAAGGTCAGAGCTCGACATC	2.26
TCATATGGGTAAATGCTAGGTGAAAGTCCGATCT	0.528
